The text below walks through data of PubChem BioAssay (NCI).

Compounds without any hit were thinned out: in the full panel of roughly 83,000, 20% have a hit.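 For each line, cells grew in 96-well plates with the test compound present at a single concentration for 48 hours.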 Values without a mark were called inactive. Calls of active or inactive are those of the source. The calls were made as follows: active = growth percent below 10; inactive = the rest.

This assay deals with HL-60(TB) leukemia. As to the kind of experiment: NCI-60 one-dose screen, 48 h (100 = growth as untreated, 0 = no growth, -100 = all killed). The conditions noted are these: 10 µM unless noted.
Consider `O=C(NCc1ccccc1)C1CN(c2ccc(Cl)cc2)N(c2ccc(Cl)cc2)C1=O` (stereo not given), for which the growth is 81.7%.

On to `COc1ccc(OC)c(Cn2cc3c(c2-c2ccccc2)CCc2cnoc2-3)c1`, for which the growth is 32.2%.

For `CCC(c1ccc(OC)cc1)C(CC)c1ccc(O)c(CN2CCCCC2)c1` (stereo not given), the growth is 52.6%.

As to `C=C1C(=O)O[C@H]2[C@H]1CC/C(COC(=O)NCc1ccc(Cn3c(=O)sn(-c4ccc(OC)cc4)c3=O)cc1)=C\CC[C@@]1(C)O[C@@H]21`, the growth is -18% (active).

On to `O=[n+]1ccn([O-])c2ccccc21`, for which the growth is 118%.

Consider `COc1cc2c(=O)n(CCN(C)C)c3c4cc5c(cc4ccc3c2cc1OC)OCO5`, for which the growth was 8.03% (active).

On to `CN(C)c1ccc(N=C2C=CC(=O)c3ccccc32)cc1`, for which the growth is 82.2%.

As for `CCOC(=O)c1cc(C(=O)c2cc(OC)cc(OC)c2)n2ccc3ccccc3c12`, the growth is 103%.

Regarding `COc1ccc2cn3c4ccc(O)cc4[nH]c(=O)c3c2c1`, the growth is -7.42% (active).

For the compound `COc1cc2c(Nc3ccc(S(N)(=O)=O)cc3)ncnc2c(OC)c1OC`, the growth is 91.5%.

For the compound `COc1ccc(/C=c2\c(=O)n(-c3ccccc3)c3nn4c(n23)=NNC42CCCCC2)cc1`, the growth was 110%.

For the compound `C=C1C(=O)O[C@H]2[C@H]1CC/C(C=Nc1c(N)cc(C(F)(F)F)cc1Br)=C\CC[C@@]1(C)O[C@@H]21`, the growth is -13.1% (active).

Consider `CC(=O)Nc1ccc(-c2cc3c(NCc4ccc(F)cc4)ncnc3s2)cc1`, for which the growth was 89.1%.

On to `CC(C)[N+]1(C)C2CC[C@@H]1CC(OC(=O)C(CO)c1ccccc1)C2` (stereo not given in full), for which the growth was 107%.

As for `N#Cc1c(-c2ccc(Cl)cc2)n(O)c2ccccc12`, the growth was -0.349% (active).

As for `Nc1nc(CSc2n[nH]c(N)n2)nc(Nc2ccccc2)n1`, the growth was 92.7%.

Take `CC(C)(O)CCl`: the growth is 120%.

As for `COC1=C(C)C(=O)c2c(c(CCCl)c3n2CCC3O)C1=O` (stereo not given), the growth was 50.3%.

On to `Cc1nc2sc(C(=O)Nc3cccc(Cl)c3)c(N)c2cc1C(O)c1ccccc1` (stereo not given), for which the growth is -40.9% (active).

On to `CN1C2CCC1/C(=C\c1ccc(F)cc1)C(=O)/C2=C/c1ccc(F)cc1`, for which the growth was 12.1%.

Consider `COc1cc2c(/C=C3\C(=O)Nc4ccc(Br)cc43)c(Cl)n(C)c2cc1C`, for which the growth was -13.1% (active).

In the case of `CCC(C)(C)C(=O)O[C@H]1C[C@@H](C)C=C2C=C[C@H](C)[C@H](CC[C@@H]3CC=CC(=O)O3)[C@H]21`, the growth was 5.76% (active).

In the case of `ClC(Cl)(Cl)c1nc2nccnc2[nH]1`, the growth was 103%.

`CCN(CC)CC(O)CNc1ccc(NCC2CO2)c2c1C(=O)c1ccccc1C2=O` (stereo not given): the growth was -25.2% (active).

As to `CCCCCCC(C)(O)c1ccccc1` (stereo not given), the growth was 94.6%.

With `CSc1nc(N)c(N=Nc2ccc(S(=O)(=O)Nc3nnc(C)s3)cc2)c(=O)[nH]1`, the growth is 90.4%.

In the case of `CNC(=O)c1cc(Oc2ccc3nc(NC(=O)Nc4ccc(Cl)cc4)sc3c2)ccn1`, the growth was 98.9%.

As to `NC1=C(Cl)C(=O)c2ccc(S(N)(=O)=O)cc2C1=O`, the growth is 3.12% (active).

Consider `S=C1SCN(Cc2cccs2)CN1Cc1cccs1`, for which the growth was 91%.

Turning to `CCN(CC)Cc1cc(Nc2c3ccc(Cl)cc3nc3c(C)cccc23)ccc1O`, the growth was -19.7% (active).

Take `O=C1C2=C(Nc3cc(Cl)ccc3N2)OC1c1c[nH]c2ccc(COc3ccccc3)cc12` (stereo not given): the growth was 81.6%.

As to `C#CCOc1ccc2ncnc(Nc3cccc(CNC(=O)C=C)c3)c2c1`, the growth is 97.4% [8.25 µM].

With `COc1cc2c(cc1-c1c(C)noc1C)ncc1nc(C3CCCCC3)n([C@@H](C)COC(F)F)c12`, the growth was 17.4%.

For `C=C(C)[C@@H]1CC[C@]2(C(=O)O)CC[C@]3(C)[C@H](CC[C@@H]4[C@@]5(C)C[C@@H](CC#Cc6ccc(C(C)=O)s6)[C@H](O)C(C)(C)[C@@H]5CC[C@]43C)[C@@H]12`, the growth was 54%.

`CN1CCN(CC(=O)Nc2ccc(-c3nc4ccccc4s3)cc2)CC1`: the growth was 96.4%.

As for `COc1cccc(NC(=O)c2sc3nc4c(cc3c2N)C(O)CCC4)c1` (stereo not given), the growth was -16.8% (active).

On to `COc1cc(/C=C/C(=O)/C=C/c2ccc(-n3ccnc3C)cc2)ccc1O`, for which the growth was 49.5%.

Regarding `CC(C)CCSc1nc(Nc2ccccc2)c(C#N)c(-c2ccc(F)cc2)n1`, the growth was 59.6%.

On to `O=C(c1ccccc1)c1c(/C=C/c2ccc(Cl)cc2)nc2ccccc2c1/C=C/c1cccs1`, for which the growth was 102%.

`CCCCC1COc2cccc3c2N1C=C/C3=C\C(=O)n1ccc2ccccc21` (stereo not given): the growth was 58%.
